An excerpt weighted towards active compounds, which were near 4.6% of everything screened.
HCV inh: qHTS Assay for Inhibitors of Hepatitis C Virus (HCV); Potency, µM (doses to about 41.8 µM), inactives show at the highest dose activity change, negative = inhibition, usual class: inhibitors; 340,000 compounds, 3.4% hits; AID 651820, 2012; Huh7.5.1 HCVcc-Cre infection, luciferase reporter, 44 h; active means well fitted inhibition curve with a large enough effect; inconclusive means small, poorly fitted or top-dose-only effect, or another doubt; inactive means no such curve, though single readings can be large or run the other way
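Whole-lifecycle infectious HCVcc-Cre system; cells 1,000/well, compound then virus (~0.5 moi) added 4 h after plating, 44 h culture. Luciferase read 15 sec following 15 min substrate incubation, room temp.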
Lassa entry inh: qHTS for Inhibitors of binding or entry into cells for Lassa Virus; 300,000 compounds, 1.2% hits; Potency, µM (doses to about 37.9 µM), inactives show top-dose activity change, negative = inhibition, usual class: inhibitors; Lassa virus pseudotype entry inhibition, cell reporter; calls by dose curve; tested in HEK293 cells; further: nearly all actives have a fitted effect of over 50% in size
Vaccinia mCherry: qHTS for Stage-Specific Inhibitors of Vaccinia Orthopoxvirus: mCherry Reporter Primary qHTS | Vaccinia virus mCherry reporter infection, fluorescence | Potency, µM (highest dose often 36.5 µM), for inactives: at the highest dose activity change, negative = inhibition, most hits filed as inhibitors | 310,000 compounds, 0.63% hits; calls by dose curve; tested in A549 cells; further: nearly all actives have a fitted effect of over 35% in size
VACV Venus inh: qHTS for Stage-Specific Inhibitors of Vaccinia Orthopoxvirus: Venus Reporter Primary qHTS. 330,000 compounds, 0.46% hits. Vaccinia virus Venus reporter expression, fluorescence. Potency, µM (top dose mostly 36.5 µM), for inactives: at the highest dose activity change, negative = inhibition, most hits filed as inhibitors; calls by dose curve; tested in A549 cells; further: nearly all actives have a fitted effect of over 30% in size
Marburg entry inh: qHTS for inhibitors of binding or entry into cells for Marburg Virus; Marburg virus pseudotyped entry inhibition, cell reporter; Potency, µM (titrated, usually from 37.8 µM), for inactives: at the top dose activity change, negative = inhibition, actives largely listed as inhibitors; 300,000 compounds, 1.8% hits; AID 540276, 2011; calls by dose curve; tested in HEK293 cells
Numbers without * were called inactive; i = inactive; ? = inconclusive; . = no result shown; ! = a repeat was not active; [ ] = dose if it differs, or a comment. On the % scale 0 is the no-effect control and ±100 the full control effect; potency means the concentration at half of the fitted maximal effect.

SMILES	HCV inh	Lassa entry inh	Vaccinia mCherry	VACV Venus inh	Marburg entry inh
O=C(C[C@H]1C(=O)N(c2ccc(Br)cc2)C[C@@H]1Cc1ccccc1)Nc1ccccc1	.	4.99µM*	-3.5%	-16.4%	.
Fc1ccc(Nc2nc3nonc3nc2Nc2cccc(C(F)(F)F)c2)cc1	.	?	?	?	2.24µM*
COCCCNCCCOc1ccc(Cl)cc1Br	12.6µM*	-18.3%	.	.	16.4µM*
NCC(O)C1CCCCCCC1 (stereo unspecified)	.	2.6%	.	.	7.08µM*!
Cc1nc(Nc2nc3ccccc3o2)nc2c1CCC2	2.1%	?	.	.	7.3µM*
CN(c1ccccc1)S(=O)(=O)c1cccc(C(=O)NCCc2c[nH]c3ccccc23)c1	10µM*	.	.	.	.
COc1ccccc1/C=C/c1ccc2ccccc2n1	.	.	10.5%	-18.2%	.
O=C1CCCN1CCCNCCCn1cnc2c(OCc3ccccc3)ncnc21	-2.8%[8.37 µM]	.	i	-12.0%	.
COc1ccc(NC(=O)c2c(-c3ccccc3Cl)noc2C)c(OC)c1	-29.2%	?	i	-6.5%	14.6µM*
CC(=O)N(CCCN(C)C)Cc1ccccn1	13.9%	18.3%[46.1 µM]	-1.2%	-23.4%	1.6%[46.1 µM]
O=C(N[C@@H]1C/C=C\C[C@H](CC(=O)N(CCO)Cc2ccccc2)C(=O)NC[C@@H](c2ccccc2)OC1=O)OCC1c2ccccc2-c2ccccc21	?	.	-6.2%	?	.
N#Cc1nc(N2CCCC2)nc(N2CCCC2)n1	7.08µM*	-21.0%	?	?	?
O=C(NCC(c1ccc2c(c1)OCO2)N1CCN(c2ccccc2F)CC1)c1ccccc1F (stereo unspecified)	.	?	i	-9.6%	.
O=C(c1cc(-c2ccncc2)nc2ccccc12)N1CCN(c2ccc(N3CCOCC3)nn2)CC1	.	44.0%[14.3 µM]	i	-15.8%	14.6µM*
Cc1ccc(CC(=O)Nc2cccnc2)cc1	-0.7%	.	i	2.3%	.
CCc1cc(C(=O)N2CCOc3ccc(CN4CCN(Cc5ccccn5)CC4)cc3C2)no1	.	.	-12.2%	5.5%	.
Cc1cc(NC(=O)CCC(=O)N(Cc2ccco2)C2(C(=O)NC3CCCC3)CCC(C)CC2)no1 (stereo unspecified)	14.1µM*	.	-0.9%	46.7%	-18.5%[46.1 µM]
Cc1ccc(OCC(=O)Nc2ccc3nc(SCCOc4ccccc4)sc3c2)cc1	.	11.8%[46.1 µM]	-1.4%	-17.8%	3.1%[46.1 µM]
CCn1c(=N)c(C(=O)NCc2ccccc2)cc2c(=O)n3cc(C)ccc3nc21	.	-20.9%[46.1 µM]	9.0%	0.6%	?
COc1ccc(/C=C2\CN(Cc3ccccc3)C/C(=C\c3ccc(OC)c(O)c3)C2=O)cc1O	6.31µM*	?	7.94µM*	?	?
CCOc1ccc(NC(=O)CC2C(=O)N(c3ccc(C)cc3)C(=O)N2C2CCCCC2)cc1 (stereo unspecified)	.	?	-24.2%	-17.5%	10.6%[46.1 µM]
CC(C)Nc1oc(-c2ccccc2)nc1-c1ccc(C(F)(F)F)cc1	.	.	.	.	-8.1%[14.2 µM]
CCCc1nc2cccnc2n1C1CCN(C(=O)CC2NC(=O)c3ccccc32)CC1 (stereo unspecified)	.	.	-12.5%	-9.9%	.
COc1cc2[nH]c(=O)n(Cc3ccc(C(=O)NCc4ccccc4)cc3)c(=O)c2cc1OC	.	-10.4%[46.1 µM]	?	-11.7%	4.7%[46.1 µM]
COc1ccc([C@]23Cc4ccccc4[C@H](O2)C2=C(O3)C(=O)c3ccccc3C2=O)cc1	.	.	.	.	10.6%[14.2 µM]
SMILES	HCV inh	Lassa entry inh	Vaccinia mCherry	VACV Venus inh	Marburg entry inh
COc1ccc2[nH]c3c(c2c1)CCN1C(=O)C(CC(=O)NCc2cccc(C(F)(F)F)c2)C[C@H](C(=O)N2CCCCC2)[C@@]31C (stereo partly specified)	11.2µM*	.	?	?	-2.6%
COc1ccccc1N(C)S(=O)(=O)c1ccc(C(=O)OC(C)C(=O)NCc2ccc3c(c2)OCO3)cc1 (stereo unspecified)	11.2µM*	.	i	-10.8%	.
COc1cc(C(CC(=O)NCc2ccccc2)N2Cc3ccccc3C2=O)cc(OC)c1OC (stereo unspecified)	.	8.4%[46.1 µM]	-9.8%	-9.7%	.
O=C(Nc1cccnc1)Nc1ccc(Br)cc1Cl	11.2µM*	18.0%	.	.	20.1%
Cc1oc(-c2ccc(C(=O)Nc3cccc(C(F)(F)F)c3)cc2)nc1CSc1ccccc1	.	-15.1%[46.1 µM]	?	?	.
CC[C@]12c3[nH]c4ccc(Cl)cc4c3CCN1C(=O)[C@@H](CC(=O)NCc1cccc(C(F)(F)F)c1)C[C@@H]2C(=O)N1CCN(C(=O)c2ccco2)CC1	31.6µM*	.	-16.0%	-17.4%	3.0%
COc1ccc([C@H]2CC(=O)c3sc(N)nc3C2)cc1	.	.	.	.	-2.1%[46.1 µM]

Bioassay records deposited in PubChem BioAssay by National Center for Advancing Translational Sciences (NCATS).
